{
  "source": "ChEMBL document CHEMBL4513216",
  "about": "“Probing the Open Global Health Chemical Diversity Library for Multistage-Active Starting Points for Next-Generation Antimalarials” (ACS Infect Dis, 2020)",
  "note": "Hit rate of the full screen: of about 65,000 compounds, about 2,100 (3.2%) showed an effect of 50% or more. The median lay at about -52%. Shown is part of a subset that was picked to be rich in strong results.",
  "data": [
    {"tested_on": "Plasmodium falciparum", "test": "Screen against P. falciparum Asexual Blood Stage (ABS), at 5uM", "assay_type": "functional, Dd2", "conditions": "tested at 5 uM", "units": {"INHIBITION": "%"}, "values": [
      {"smiles": "NC(=O)c1ccc(C2CCCNC2)nc1", "note": "(stereo unspecified)", "INHIBITION": -43.7},
      {"smiles": "Cc1n[nH]cc1CNC1CCN(c2ccccc2)CC1", "INHIBITION": -20.1},
      {"smiles": "COc1cccc(CN2CCN(c3ccc4nncn4n3)C(C)C2)c1", "note": "(stereo unspecified)", "INHIBITION": -39.5},
      {"smiles": "O=C(NCc1cncc2c1CCN(C1CCOCC1)C2)c1ccco1", "INHIBITION": -81.7},
      {"smiles": "Cc1ccc(-c2cn[nH]c2C2CCCN(c3cnccn3)C2)cc1", "note": "(stereo unspecified)", "INHIBITION": -28},
      {"smiles": "CCN(Cc1cnn(C)c1)C[C@H]1CC[C@@H](Cc2ccc(OC)nc2)O1", "INHIBITION": 4.73},
      {"smiles": "CC(C)CN1C[C@@H]2CN(S(=O)(=O)c3cccs3)C[C@@H]2C1=O", "INHIBITION": -43.6},
      {"smiles": "CCn1cnnc1CNC(=O)NC(C)c1ccccn1", "note": "(stereo unspecified)", "INHIBITION": -68.5},
      {"smiles": "CCN1CCCC(CNC(=O)CCc2ccc(OC)c(F)c2)C1", "note": "(stereo unspecified)", "INHIBITION": -71.6},
      {"smiles": "Cc1nc(CN2CCc3ncnc(C)c3CC2)cs1", "INHIBITION": -152},
      {"smiles": "COc1ccccc1NCc1cscn1", "INHIBITION": -46.4},
      {"smiles": "Cc1cc2n(n1)CC(CNC1CCN(c3ccccn3)CC1)CN2", "note": "(stereo unspecified)", "INHIBITION": -45.8},
      {"smiles": "Cc1ccccc1CN1CCC(NCC2CNc3ccnn3C2)CC1", "note": "(stereo unspecified)", "INHIBITION": 67.1},
      {"smiles": "CC(C)c1nc(C2CCCN2Cc2nnc(C3CCC3)o2)no1", "note": "(stereo unspecified)", "INHIBITION": 53.5},
      {"smiles": "COc1ccccc1C1(CNc2nnc(C)c(C)c2C#N)CCCC1", "INHIBITION": 58.4},
      {"smiles": "CN(C)CCN1C[C@@H]2CN(c3ccccc3)C[C@@H]2C1=O", "INHIBITION": -41.2},
      {"smiles": "COCCN1CCOCC2(CCCN(Cc3cccc(F)c3)C2)C1", "note": "(stereo unspecified)", "INHIBITION": 9.71},
      {"smiles": "O=C(NC1CC1)[C@H]1C[C@H]2OCC[C@H]2N(CC2CC2)C1", "INHIBITION": -28.3},
      {"smiles": "O=C(NC[C@H]1OC[C@@H](N(CC2CC2)CC2CC2)[C@@H]1O)Nc1ccccc1", "INHIBITION": 64.8},
      {"smiles": "CCn1cc(CNC(=O)CC(C)C)cn1", "INHIBITION": -153},
      {"smiles": "O[C@H]1CCCC[C@@H]1N1CCN(CCCc2ccc3c(c2)OCO3)CC1", "INHIBITION": 28.7},
      {"smiles": "COC(=O)c1ccc(-c2noc(CN(CCO)Cc3cccs3)n2)cc1", "INHIBITION": -63.8},
      {"smiles": "Cc1ccc(C(=O)NC(CN2CCCC2=O)c2ccccc2)cn1", "note": "(stereo unspecified)", "INHIBITION": -81.3},
      {"smiles": "CCn1cc(NC(=O)CN2CCC(Oc3ccc(F)cc3)CC2)c(C)n1", "INHIBITION": -33.8},
      {"smiles": "Cc1ccc(NC(=O)Nc2cnc(N3CCN(C)CC3)nc2)cc1", "INHIBITION": 59.3},
      {"smiles": "CCOCC1CN(C(=O)C2=CCCC2)Cc2cnn(C)c21", "note": "(stereo unspecified)", "INHIBITION": -16.8},
      {"smiles": "COc1cccc(CNC2CCSC2)c1OC", "note": "(stereo unspecified)", "INHIBITION": -18.4},
      {"smiles": "CN(Cc1cccs1)C(=O)CN1CCOC(Cn2cncn2)C1", "note": "(stereo unspecified)", "INHIBITION": -56},
      {"smiles": "COCCCNC(=O)CN1CCC(N2CCN(C)C2=O)CC1", "INHIBITION": -137},
      {"smiles": "COc1ccc(CN(Cc2ccsc2)CC2CCCO2)cn1", "note": "(stereo unspecified)", "INHIBITION": -101},
      {"smiles": "CC(C)N1CCC(N2CCC(C(=O)N(C)C)CC2)CC1", "INHIBITION": -45.6},
      {"smiles": "c1ccc(Cn2ccnc2CNC2CCCOc3ccccc32)cc1", "note": "(stereo unspecified)", "INHIBITION": 42.5},
      {"smiles": "c1cnnc(NCC2CN(Cc3ccon3)CCO2)c1", "note": "(stereo unspecified)", "INHIBITION": -114},
      {"smiles": "COc1ccc(F)c(F)c1CN1CC(=O)N(c2ccccc2C)CC1C", "note": "(stereo unspecified)", "INHIBITION": 30.6},
      {"smiles": "CC(C)n1ccnc1CN1CCCN(C(=O)c2cc(Cl)c[nH]2)CC1", "INHIBITION": 39},
      {"smiles": "CCn1cc(CNC(=O)CCn2ncc3c(Cl)cccc32)cn1", "INHIBITION": -21.7},
      {"smiles": "CN(C)c1ccc(C(=O)N2CCC(c3cc4cnccc4[nH]3)CC2)cc1", "INHIBITION": 29.8},
      {"smiles": "Cc1cccc(CC(=O)N2CCOCC2c2c(C)n[nH]c2C)c1", "note": "(stereo unspecified)", "INHIBITION": -75.3},
      {"smiles": "CN(C)CC(=O)N1CCCCC1c1nc(N)ncc1-c1ccccc1", "note": "(stereo unspecified)", "INHIBITION": 50.9},
      {"smiles": "O=C(Cc1ccccc1)NCCNCc1cccc(O)c1", "INHIBITION": 6.4},
      {"smiles": "CCc1c(C)nc2cc(C3CCN(CCc4ccccc4)C3)nn2c1O", "note": "(stereo unspecified)", "INHIBITION": -23},
      {"smiles": "COc1ccsc1C(=O)Nc1cc(CN2CCOCC2)ccc1C", "INHIBITION": -12.8},
      {"smiles": "Cc1cnn(CCNCC(O)COc2ccc(Cl)cc2)c1", "note": "(stereo unspecified)", "INHIBITION": -16.9},
      {"smiles": "CCN(CC)CC1CN(Cc2cccc(C#N)c2)Cc2nccn2C1", "note": "(stereo unspecified)", "INHIBITION": -6.06},
      {"smiles": "COc1c(CNC2(c3noc(C)n3)CCC2)c(C)nn1C", "INHIBITION": -55.5},
      {"smiles": "Cc1nccc(N[C@H]2CN(CC(C)(C)N3CCOCC3)C[C@@H]2C2CC2)n1", "INHIBITION": 63.5},
      {"smiles": "Cc1ccc(C2CN(c3nnc(C(F)F)s3)CCO2)c(C)c1", "note": "(stereo unspecified)", "INHIBITION": -42.4},
      {"smiles": "Cc1cc(-c2cnc(NC3CC3)nc2-c2ccoc2C)on1", "INHIBITION": -62},
      {"smiles": "COCC(=O)N1C[C@@H]2CCCO[C@@H]2[C@H](N(C)Cc2ccco2)C1", "INHIBITION": -22.6},
      {"smiles": "CC(c1nc(C2CC2)no1)N1CCN(Cc2noc(C3CC3)n2)CC1", "note": "(stereo unspecified)", "INHIBITION": -55.4},
      {"smiles": "Cc1cccc(CN2C[C@@H]3CCCO[C@@H]3[C@H](Nc3ccccn3)C2)n1", "INHIBITION": 55.6},
      {"smiles": "OCC1CCN(C[C@@H]2CN(C3Cc4ccccc4C3)C[C@@H]2CO)CC1", "INHIBITION": 66.4},
      {"smiles": "Cn1ccnc1CN1CCC2(COCCN(Cc3ccsc3)C2)C1", "note": "(stereo unspecified)", "INHIBITION": 52},
      {"smiles": "Cn1nc(COc2cccnc2)c2c1CCN(c1cnccn1)C2", "INHIBITION": -72.3},
      {"smiles": "CC(C)(O)CSCCNCc1ccc(Cl)c2cccnc12", "INHIBITION": 67.7},
      {"smiles": "CCCNS(=O)(=O)Cc1ccc(Br)cc1", "INHIBITION": -14.1},
      {"smiles": "Cc1nnc(NCc2ccccc2Cl)c(C#N)c1C", "INHIBITION": 6.46},
      {"smiles": "O=C(Nc1cccc2c1CCCC2)c1cccnc1N1CCCNCC1", "INHIBITION": 53.6},
      {"smiles": "Cn1nccc1CNC(=O)Nc1cc(C(F)(F)F)c[nH]c1=O", "INHIBITION": -32.9},
      {"smiles": "Cc1cnn(CC2CCCN2Cc2nccn2CC(F)(F)F)c1", "note": "(stereo unspecified)", "INHIBITION": -0.234},
      {"smiles": "CCOCC(O)CN1CCN(C(=O)c2ccc(OC)cc2)CC1", "note": "(stereo unspecified)", "INHIBITION": -24.3},
      {"smiles": "CC(C)N1CCC2(C=C(C(=O)N(C)C)c3ccccc32)CC1", "INHIBITION": -3.5},
      {"smiles": "CC(=O)N[C@@H]1CN(C2CCN(c3ccccc3F)CC2)C[C@H]1C(C)C", "INHIBITION": -24.8},
      {"smiles": "Cc1nc(C)n(CC2CCCN2CC(=O)Nc2ccncc2)n1", "note": "(stereo unspecified)", "INHIBITION": -153},
      {"smiles": "CN(Cc1cccnc1)Cc1cncc2c1CCN(c1ccccn1)C2", "INHIBITION": -26.1},
      {"smiles": "Cc1nc(NC(C)C)nc2c1CN(Cc1nccn1C)CC2", "INHIBITION": -27.4}
    ]}
  ]
}
